Seven compounds from PubChem BioAssay (NCATS) can be followed below.

The target in assay [1] is Cytochrome P450 3A4 (Homo sapiens) (UniProt P08684). In words: qHTS Assay for Inhibitors and Substrates of Cytochrome P450 3A4 (AID 884). Also: potency is read from the fitted curve at half-maximal effect; nearly all actives have a fitted effect of over 50% in size. The method in brief:
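Luminescent readout of luciferin produced by CYP3A4 (20 nM) dealkylation of Luciferin-PPXE, 25 uM (its KM). NADPH-driven reaction ran 60 min at RT after 10 min compound preincubation; data scaled to 57 uM ketoconazole as 100% inhibition.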
On the technique in general: qHTS replaces the single test concentration by a dilution series.

For assay [2] the target is unchanged. In words: qHTS Assay for Activators of Cytochrome P450 3A4 (AID 885). Also: nearly all actives have a fitted effect of over 65% in size. Summed up:
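Activators are scored by enhanced luminescence from CYP3A4 conversion of luciferin-PPXE (25uM, equal to KM) to luciferin, after 60 min at RT with an NADPH-regenerating system.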

Assay [3] is described as follows: Confirmation and Secondary Assay for Modulators of Hemoglobin Beta Chain Splicing at IVS2 654 locus (AID 910).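 Also: HeLa cells stably carrying EGFP split by mutant beta-globin IVS2-654 intron; % of control where 0% means no effect.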 The method in brief:
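HeLa cells stably expressing EGFP interrupted by β-globin IVS2-654 intron, seeded overnight in Opti-MEM/2% FCS, then treated 2 days at 37 °C. Restored splicing read as total peak GFP intensity per well by laser scanning cytometry (488 nm excitation, 500–520 nm emission); 500 nM antisense PNA as control.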

The nature of assay [4]: Confirmation and Secondary Assay for Modulators of Hemoglobin Beta Chain Splicing at IVS2 705 locus (AID 930).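 Also: HeLa cells stably expressing the EGFP-705 splicing reporter; GFP fluorescence per well restored by corrected splicing of the IVS2-705 intron in EGFP; % of control where 0% means no effect.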 The method in brief:
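Stable HeLa line with EGFP disrupted by mutant beta-globin intron 2 (705). Overnight attachment, then 2 days of compound at 37C, 5% CO2. Signal: peak GFP intensity summed over objects 5-250 µm.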

A short description of assay [5]: qHTS Assay for Lipid Storage Modulators (AID 1519; calls by dose curve). Conditions: Drosophila S3 cells, BODIPY lipid droplet/cell ratio, laser cytometry, cells loaded with oleic acid. The method in brief:
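Cells seeded at 5,000 per well were treated with compounds over a concentration series and loaded with oleic acid (400 uM, as added). Lipid droplet fluorescence (488 nm excitation, 500-530 nm channel) was read by laser-scanning cytometry and normalized to 20 uM Triacsin C.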

Assay [6] is described as follows: AP1 Signaling Pathway (AID 357; active = well fitted curve in either direction with a large enough effect, not every such curve was filed as active;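 also: ME-180 reporter cells stimulated with EGF at its EC50 level; % is scaled to controls: 0 for no effect and ±100 for the full control effect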). Summed up: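 A ratiometric CCF4 readout (405 nm excitation; 460 and 530 nm emission) quantified AP-1-driven beta-lactamase in ME-180 cells after 5 h with compound and EC50 EGF; AC50 values were derived for activators and inhibitors.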
The target of assay [7] is Cytochrome P450 1A2 (Homo sapiens) (UniProt P05177). The assay is described as follows: p450-cyp1a2 (AID 410; calls by dose curve; also: potency is read from the fitted curve at half-maximal effect;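 as to activity change, negative = inhibition: -100% = full effect of reference inhibitor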). The method in brief:
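Luminescent demethylation readout: Luciferin-ME (100uM, equal to Km) turned over by 20nM CYP1A2 for 60 min at room temperature after NADPH regeneration addition, following 10 min compound preincubation. Normalization used 57 uM furafylline as full inhibition.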

Assay [8] can be described thus: NFAT Signaling Pathway (AID 444; active = well fitted curve in either direction with a large enough effect, not every such curve was filed as active;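 also: carbachol stimulus at about its EC50 of 1 µM final; % is scaled to controls: 0 for no effect and ±100 for the full control effect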). Conditions: Jurkat NFAT-bla M1, carbachol, beta-lactamase ratio, 5 h. Summed up: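 Jurkat cells with NFAT-driven β-lactamase reporter and co-expressed M1 receptor, stimulated with carbachol (final 1 uM, ~EC50), compound titration, 5 h at 37 °C. CCF4 loaded 1 h at RT; 460/530 nm ratio gave %activity and AC50.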
Assay [9] in a line: Stat Signaling Pathway (AID 446; active = well fitted curve in either direction with a large enough effect, not every such curve was filed as active;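 also: ME-180 cervical cancer cells given 40 pM IL-6 alongside compound; SIE-controlled beta-lactamase reporter measured as 460/530 nm FRET emission ratio; % is scaled to controls: 0 for no effect and ±100 for the full control effect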). The method in brief: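 Emission at 460 and 530 nm (excitation 405 nm) reports SIE-controlled beta-lactamase in ME-180 cells. Cells received compound with 40 pM IL-6 for 5 hrs at 37 C; data scaled between 300 pM IL-6 and 125 nM JAK-inhibitor controls.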
The target of assay [10] is Glucocorticoid receptor (Homo sapiens) (UniProt P04150). In words: GR-GFP Redistribution (AID 450;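 active = compounds whose dose series gives a full or clear partial fitted curve of increased nuclear translocation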; also: potency is read from the fitted curve at half-maximal effect). To be noted: U2OS GR-GFP nuclear translocation, laser cytometry, 2 h.
Assay [11] has the same target. In words: GR-EFC Redistribution (AID 451; calls by dose curve; also: potency is read from the fitted curve at half-maximal effect). Conditions: CHO-K1 GR-EFC translocation, beta-gal luminescence, 2 h. Summed up:
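CHO-K1 cells expressing nuclear EA and GR-ED fragments of b-gal; compounds titrated up to 46 uM final, 2 h at 37 C. GR nuclear translocation read as complemented b-gal luminescence after 1 h RT detection.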

For assay [12], the target named is Mitogen-activated protein kinase 10 (Mus musculus) (UniProt Q61831). The assay is described as follows: JNK3 AlphaScreen Assay (AID 530; active = well fitted curve in either direction with a large enough effect, not every such curve was filed as active;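 also: kinase came from lysate of stimulated human HepG2 cells; signal reports phosphorylation of biotinylated GST-cJun 1-79 at Ser73 with 10 µM ATP; % is scaled to controls: 0 for no effect and ±100 for the full control effect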). Summed up:
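Activity was read by AlphaScreen after JNK3-containing HepG2 lysate (cytokine pre-activated) phosphorylated biotinylated GST-cJun with 10 uM ATP at room temperature. Phospho-Ser73 cJun antibody with Protein-A acceptor beads provided detection.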
Background: Bead proximity is the source of the signal in Alpha formats.

Assay [13] addresses 3',5'-cyclic-AMP phosphodiesterase 4B (Homo sapiens) (UniProt Q07343). In words: qHTS Assay for Inhibitors of PDE-IV (AID 607; active = well fitted activation curve with a large enough effect in the main read-out, with a control signal flat, not every such curve was filed as active; also: % of control where 0% means no effect). Summed up:
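The readout is membrane depolarisation from a cAMP-sensing CNG channel, detected with a potential dye at ex 535/em 590. Cells were HEK293-derived (endogenous PDE-IV) at 1000 cells/well, titrated up to 22.9 uM final.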

Assay [14] has as its target Luciferin 4-monooxygenase (Photinus pyralis) (UniProt P08659). In words: Biochemical firefly luciferase enzyme assay for NPC (AID 624030).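 Also: purified P. pyralis luciferase at 10 nM with luciferin and ATP substrate; 0% = DMSO and -100% = full luciferase inhibition by PTC124 control; nearly all actives have a fitted effect of over 70% in size.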 The method in brief:
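Purified P. pyralis luciferase at 10 nM in 50 mM Tris Acetate (final), luminescence read within 5 minutes of enzyme addition to compounds. Activity normalised to PTC124 versus DMSO; concentration-response curves classed by r2, magnitude and activity.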

Assay [15] in a line: S16 Schwann cell PMP22 intronic element firefly luciferase assay (AID 624032). Also: nearly all actives have a fitted effect of over 30% in size. Also: potency is read from the fitted curve at half-maximal effect.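 As to activity change, negative = inhibition: plate controls were DMSO for no effect and PTC124 positive control mean for full effect.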 The method in brief:
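Rat S16 Schwann cells stably carrying firefly luciferase driven by a PMP22 intronic element, in 10% FBS, treated 24 h at 37 C. ONE-Glo luminescence normalized to PTC124 control and DMSO (0%); curves classed by r2, magnitude and activity.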

A short description of assay [16]: qHTS profiling for inhibitors of Plasmodium falciparum proliferation (AID 504749). Also: potency is read from the fitted curve at half-maximal effect.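 As to activity, negative = inhibition: 0% = DMSO vehicle and full inhibition = artemisinin control.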 As to all read-outs here: nearly all actives have a fitted effect of over 60% in size. To be noted: P. falciparum in erythrocytes, SYBR Green DNA, 72 h; for activity, negative = inhibition: at 12.8 µM (top of the series). The method in brief: (§1)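 Each compound contacts P. falciparum-infected red blood cells for 72 h at 37 C; lysis buffer (Tris, EDTA, saponin, Triton X, SYBR Green I) is added and fluorescence measured next morning; values normalized to controls.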

For assay [17], the system named is C2A. The assay is described as above. Conditions: P. falciparum in erythrocytes, SYBR Green DNA, 72 h; series mostly up to 28.7 µM. Summed up: as §1
The test system of assay [18] is CP185. The assay is described as above. Conditions: P. falciparum in erythrocytes, SYBR Green DNA, 72 h; series mostly up to 28.7 µM. The method in brief: as §1
Assay [19] concerns FAB9. The description is as above. To be noted: P. falciparum in erythrocytes, SYBR Green DNA, 72 h; series mostly up to 28.7 µM. The method in brief: as §1
Assay [20] deals with Ubiquitin carboxyl-terminal hydrolase 1 (Homo sapiens) (UniProt O94782). The assay is described as follows: Inhibitors of USP1/UAF1: Pilot qHTS (AID 504865).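 Also: rhodamine fluorescence freed from ubiquitin-rhodamine substrate followed over time; top concentration of the series differs between compounds; % is scaled to controls: 0 for no effect and ±100 for the full control effect; nearly all actives have a fitted effect of over 35% in size.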 The method in brief: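 Kinetic fluorescence assay: 1nM USP1/UAF1, 15 min compound preincubation, then 150nM Ub-Rho; 480/540 nm.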
The mark [21] stands for this setting: measured here: cell count channel max response.
Where [22] appears, read: measured here: lipid channel max response.

Values joined by “and” are separate entries in the source; they are usually repeats but may differ in a detail not shown here. Identical values can stand only once. Results filed as inconclusive are left out. Active and inactive are the calls of the source. Unless noted, calls follow the shape of the dose curve; as a rule, active = well fitted curve in the direction sought with a large enough effect; inconclusive = small, poorly fitted or top-dose-only effect, or another doubt; inactive = no such curve, though single readings can be large; an effect the other way counts as inactive or inconclusive.

Chain of Cytochrome P450 3A4 (Homo sapiens) (P08684 whole entry, looked up): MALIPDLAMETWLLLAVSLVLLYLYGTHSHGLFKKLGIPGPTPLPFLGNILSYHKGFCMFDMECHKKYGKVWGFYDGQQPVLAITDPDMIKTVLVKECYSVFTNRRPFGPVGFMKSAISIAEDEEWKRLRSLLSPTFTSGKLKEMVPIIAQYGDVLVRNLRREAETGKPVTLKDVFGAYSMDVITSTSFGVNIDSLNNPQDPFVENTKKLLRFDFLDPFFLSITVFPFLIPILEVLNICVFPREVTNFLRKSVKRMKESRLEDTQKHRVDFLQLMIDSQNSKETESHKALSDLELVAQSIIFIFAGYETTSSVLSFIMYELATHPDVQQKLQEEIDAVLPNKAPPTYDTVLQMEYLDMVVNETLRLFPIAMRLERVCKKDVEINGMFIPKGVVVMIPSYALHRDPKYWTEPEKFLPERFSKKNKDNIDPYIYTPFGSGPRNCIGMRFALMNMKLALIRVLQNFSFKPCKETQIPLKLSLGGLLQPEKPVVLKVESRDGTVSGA
Chain of Ubiquitin carboxyl-terminal hydrolase 1 (Homo sapiens) (O94782 whole entry, looked up): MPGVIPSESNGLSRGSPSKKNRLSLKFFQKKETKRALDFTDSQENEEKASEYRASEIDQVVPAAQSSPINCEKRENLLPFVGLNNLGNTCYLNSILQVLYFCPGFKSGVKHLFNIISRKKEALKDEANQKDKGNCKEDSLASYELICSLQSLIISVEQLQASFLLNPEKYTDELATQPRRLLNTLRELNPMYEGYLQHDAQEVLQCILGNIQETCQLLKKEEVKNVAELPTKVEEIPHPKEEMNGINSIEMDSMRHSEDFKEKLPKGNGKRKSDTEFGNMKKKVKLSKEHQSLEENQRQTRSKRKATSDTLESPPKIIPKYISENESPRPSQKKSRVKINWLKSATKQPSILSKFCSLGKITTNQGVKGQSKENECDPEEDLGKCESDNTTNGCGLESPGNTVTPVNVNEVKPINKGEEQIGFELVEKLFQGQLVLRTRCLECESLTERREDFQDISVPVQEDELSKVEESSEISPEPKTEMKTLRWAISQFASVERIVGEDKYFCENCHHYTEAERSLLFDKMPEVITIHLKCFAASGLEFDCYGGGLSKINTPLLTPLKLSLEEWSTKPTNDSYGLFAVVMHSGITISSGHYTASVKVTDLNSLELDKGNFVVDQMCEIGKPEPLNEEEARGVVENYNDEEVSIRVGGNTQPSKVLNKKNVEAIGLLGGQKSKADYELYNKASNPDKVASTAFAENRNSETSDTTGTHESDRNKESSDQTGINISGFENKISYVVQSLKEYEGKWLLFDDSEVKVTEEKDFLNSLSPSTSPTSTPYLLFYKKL
Chain of 3',5'-cyclic-AMP phosphodiesterase 4B (Homo sapiens) (Q07343 whole entry, looked up): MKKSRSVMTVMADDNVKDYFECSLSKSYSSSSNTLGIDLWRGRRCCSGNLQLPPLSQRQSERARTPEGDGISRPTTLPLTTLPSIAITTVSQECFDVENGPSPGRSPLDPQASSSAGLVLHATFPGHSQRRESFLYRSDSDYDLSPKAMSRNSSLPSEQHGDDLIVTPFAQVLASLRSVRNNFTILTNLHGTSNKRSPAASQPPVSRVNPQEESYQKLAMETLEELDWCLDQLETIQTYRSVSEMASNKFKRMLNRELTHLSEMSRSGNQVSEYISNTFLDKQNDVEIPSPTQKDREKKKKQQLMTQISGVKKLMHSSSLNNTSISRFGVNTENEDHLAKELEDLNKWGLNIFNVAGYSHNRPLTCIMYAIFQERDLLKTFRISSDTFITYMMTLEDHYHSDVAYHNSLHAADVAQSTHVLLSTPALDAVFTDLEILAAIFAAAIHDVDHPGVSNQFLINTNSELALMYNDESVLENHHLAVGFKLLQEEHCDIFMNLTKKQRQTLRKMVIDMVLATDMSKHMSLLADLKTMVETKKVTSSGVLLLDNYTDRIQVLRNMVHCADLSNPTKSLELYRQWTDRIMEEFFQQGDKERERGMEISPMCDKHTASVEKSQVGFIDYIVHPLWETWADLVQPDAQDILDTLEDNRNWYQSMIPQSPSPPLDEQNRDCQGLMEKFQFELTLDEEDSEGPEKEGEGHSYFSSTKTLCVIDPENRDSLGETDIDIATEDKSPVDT
Chain of Glucocorticoid receptor (Homo sapiens) (P04150 whole entry, looked up): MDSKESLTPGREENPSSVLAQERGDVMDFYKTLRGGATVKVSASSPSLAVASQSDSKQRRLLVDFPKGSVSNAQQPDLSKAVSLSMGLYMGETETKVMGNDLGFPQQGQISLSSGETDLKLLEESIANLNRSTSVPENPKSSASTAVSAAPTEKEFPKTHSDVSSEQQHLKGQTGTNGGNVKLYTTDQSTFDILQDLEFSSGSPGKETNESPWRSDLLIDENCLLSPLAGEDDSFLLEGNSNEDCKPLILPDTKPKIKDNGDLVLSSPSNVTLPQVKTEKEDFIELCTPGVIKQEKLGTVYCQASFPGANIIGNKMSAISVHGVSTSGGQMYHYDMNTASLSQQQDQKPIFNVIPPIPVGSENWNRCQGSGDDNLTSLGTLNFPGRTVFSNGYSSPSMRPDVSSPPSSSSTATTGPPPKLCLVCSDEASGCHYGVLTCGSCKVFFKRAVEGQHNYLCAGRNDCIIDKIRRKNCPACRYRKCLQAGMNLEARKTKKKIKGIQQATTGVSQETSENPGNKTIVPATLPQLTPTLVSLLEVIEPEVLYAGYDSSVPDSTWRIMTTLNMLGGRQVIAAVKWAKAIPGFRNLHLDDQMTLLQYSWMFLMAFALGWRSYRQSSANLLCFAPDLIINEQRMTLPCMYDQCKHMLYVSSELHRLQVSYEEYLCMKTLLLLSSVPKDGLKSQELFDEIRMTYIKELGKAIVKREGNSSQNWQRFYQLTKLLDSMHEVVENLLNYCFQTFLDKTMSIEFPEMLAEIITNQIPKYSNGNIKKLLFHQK
Chain of Cytochrome P450 1A2 (Homo sapiens) (P05177 whole entry, looked up): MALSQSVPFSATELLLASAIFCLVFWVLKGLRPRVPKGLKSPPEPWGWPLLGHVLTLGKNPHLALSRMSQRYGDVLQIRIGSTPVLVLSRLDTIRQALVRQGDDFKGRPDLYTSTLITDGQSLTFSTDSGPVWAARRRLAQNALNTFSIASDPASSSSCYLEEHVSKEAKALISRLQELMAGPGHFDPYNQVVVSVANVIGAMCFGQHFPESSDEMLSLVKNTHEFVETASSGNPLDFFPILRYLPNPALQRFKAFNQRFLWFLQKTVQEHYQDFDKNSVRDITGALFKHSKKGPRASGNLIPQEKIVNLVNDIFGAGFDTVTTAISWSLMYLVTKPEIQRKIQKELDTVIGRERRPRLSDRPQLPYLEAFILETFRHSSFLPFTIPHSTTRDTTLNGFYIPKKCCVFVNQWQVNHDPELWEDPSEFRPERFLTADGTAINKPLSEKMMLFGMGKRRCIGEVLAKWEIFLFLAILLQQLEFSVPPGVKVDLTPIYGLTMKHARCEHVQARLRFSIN
Chain of Luciferin 4-monooxygenase (Photinus pyralis) (P08659 whole entry, looked up): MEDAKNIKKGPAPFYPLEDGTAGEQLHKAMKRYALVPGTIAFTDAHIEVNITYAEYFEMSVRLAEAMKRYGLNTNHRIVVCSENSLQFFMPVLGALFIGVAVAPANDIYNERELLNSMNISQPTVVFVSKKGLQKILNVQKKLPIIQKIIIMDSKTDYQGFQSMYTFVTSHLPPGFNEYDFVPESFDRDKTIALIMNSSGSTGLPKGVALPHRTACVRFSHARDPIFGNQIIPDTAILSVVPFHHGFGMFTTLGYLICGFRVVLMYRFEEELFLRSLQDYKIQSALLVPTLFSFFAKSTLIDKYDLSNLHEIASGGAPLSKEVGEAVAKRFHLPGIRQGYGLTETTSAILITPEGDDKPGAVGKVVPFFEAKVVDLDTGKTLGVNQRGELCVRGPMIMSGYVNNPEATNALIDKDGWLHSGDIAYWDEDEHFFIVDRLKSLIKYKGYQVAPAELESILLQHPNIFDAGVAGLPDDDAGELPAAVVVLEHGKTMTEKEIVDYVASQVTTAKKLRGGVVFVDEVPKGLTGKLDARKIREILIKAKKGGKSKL

On to `ClC1=C(Cl)C2(Cl)C3C(Cl)C=CC3C1(Cl)C2(Cl)Cl` (centres undefined), for which the Potency in [1] was 10 µM (active). In addition, the Potency result in assay [2], in assay [3] and in assay [4] was “inactive” throughout. Also, in assay [5] (at 57.5 µM (top of the series)), the activity change, negative = inhibition is 4.59% (inactive). Also, the max response in assay [5] (setting [21]) worked out at 11.3%; in assay [5] (setting [22]) it was 18.4%.

For the compound `COc1ccc2c(c1OC)CN1CCc3cc4c(cc3[C@H]1C2)OCO4`, the compound was classed as inactive in assay [6], in [9] and in assay [12]. The Potency in assay [7] was 1.58 µM (active); in [10], > 20.6 µM (inactive); in assay [11] it was > 20.6 µM (inactive); in assay [16] (parasite line A), 2 µM (active); in assay [17], 2.24 µM (active); in [18], 2.51 µM (active). The Potency in assay [19] was 3.16 µM (active). The activity change, negative = inhibition is -25.2% (inactive) in [8] (at 17.2 µM (top of the series)) and -2.73% (inactive) in [5] (at 25.7 µM (top of the series)). Further, the Potency entry in [13], in assay [14] and in assay [15] was “inactive” each time. Moreover, the max response is -16.8% in assay [5] (setting [21]) and -19% in assay [5] (setting [22]).

With `CN1CCc2cc3c(cc2[C@@H]1[C@@H]1OC(=O)c2c1ccc1c2OCO1)OCO3`, the compound was classed as inactive in assay [6] and in assay [9]. The Potency in [7] was 15.8 µM (active); in assay [10], > 46 µM (inactive) and > 20.6 µM (inactive); in assay [11], > 46 µM (inactive) and > 20.6 µM (inactive); in [1] it was 0.794 µM (active). Moreover, the activity change, negative = inhibition is 4.41% (inactive) in assay [8] (at 17.2 µM (top of the series)), -4.78% (inactive) in [8] (at 38 µM (top of the series)) and -1.13% (inactive) in [5] (at 25.7 µM (top of the series)). Further, the Potency result in assay [13], in assay [2] and in [20] was “inactive” throughout. For the same compound, the max response in assay [5] (setting [21]) is -3.68%; in assay [5] (setting [22]) it was -5.44%.

For `O=C(O)CNCP(=O)(O)O`, the compound was called inactive in [6] and in [9]. Further, the Potency in [10] was > 46 µM (inactive); in assay [11] it was > 9.22 µM (inactive). Moreover, the activity change, negative = inhibition was 1.05% [at 11.4 µM] (inactive) in [12] and 2.6% (inactive) in [5] (at 57.5 µM (top of the series)). Besides, the Potency result in assay [13], in assay [3] and in assay [4] was “inactive” each time. Moreover, the max response stood at 16.5% in assay [5] (setting [21]) and 20.1% in assay [5] (setting [22]).

As to `ClC1=C(Cl)C2(Cl)C3C4C=CC(C4)C3C1(Cl)C2(Cl)Cl` (centres undefined), the call in assay [12] was inactive. Also, in [1], the Potency is 3.16 µM (active). The Potency entry in [2], in assay [3], in assay [4] and in [20] was “inactive” throughout. For the same compound, in assay [5] (at 57.5 µM (top of the series)), the activity change, negative = inhibition is 4.06% (inactive). Further, the max response in [5] (setting [21]) worked out at 9.06%; in [5] (setting [22]), 23.4%.

With `C[C@@]12CC[C@H]3[C@@H](CC[C@@H]4C[C@H]5S[C@H]5C[C@]43C)[C@H]1CC[C@H]2O`, the compound was called inactive in assay [6], in [9] and in assay [12]. For the same compound, the Potency in assay [7] is 0.0251 µM (active); in assay [10], > 20.6 µM (inactive); in assay [11], > 20.6 µM (inactive); in assay [15], 7.75 µM (active). The activity change, negative = inhibition in [8] (at 17.2 µM (top of the series)) is -8.3% (inactive); in assay [5] (at 25.7 µM (top of the series)), -4.67% (inactive). Besides, the Potency result in [13], in [2], in assay [20], in assay [14], in assay [17] and in assay [18] was “inactive” each time. For the same compound, the Potency result in [19] was “inactive”. Further, the max response in assay [5] (setting [21]) was -19.3%; in [5] (setting [22]), -23.9%. The activity, negative = inhibition in assay [16] (parasite line A) is 2.41% (inactive); in [16] (parasite line B), 1.96% (inactive).

With `NC[C@H](O)c1ccc(O)cc1`, the outcome in [6], in assay [9] and in assay [12] was inactive. Moreover, the Potency result in assay [7], in assay [13] and in assay [20] was “inactive” in each case. Further, the activity change, negative = inhibition in assay [8] (at 17.2 µM (top of the series)) is 6.46% (inactive); in assay [8] (at 38 µM (top of the series)) it was 10.8% (inactive); in assay [5] (at 25.7 µM (top of the series)), -0.0033% (inactive). In addition, the max response in assay [5] (setting [21]) worked out at 1.62%; in [5] (setting [22]), 3.81%.
